According to PubChem BioAssay (Tox21):
Several values for one entry are separate records, joined by “and”; a condition that tells them apart may be missing. Equal entries are not always repeated. Inconclusive results are not listed. Entries that show only a call come without a potency. Where a structure was tested more than once in an assay, its records may differ in their call. Activity calls are given as the source filed them. Unless noted, calls follow the shape of the full dose curve.

What was measured:
[1] = Nuclear factor erythroid 2-related factor 2/antioxidant responsive element (Nrf2/ARE) small molecule agonists: qHTS cell viability counter screen in human keratinocytes (AID 1919968; active = well fitted cell-killing curve with a large enough effect in the repeat runs; also: nearly all actives have a fitted effect of over 55% in size; also: potency is read from the fitted curve at half-maximal effect)
Summary of the method: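 KeratinoSens HaCaT cells, 1,500/well, preincubated 5 h, then exposed to compounds in DMSO for 23 h at 37 C/5% CO2. Viability read as CellTiter-Fluor fluorescence after 1 h, in the same wells as the ARE-luciferase read.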

[2] = biological target: Gonadotropin-releasing hormone receptor (Homo sapiens) (UniProt P30968); assay: Human gonadotropin-releasing hormone receptor (GnRHR) small molecule agonists, calcium flux assay in GnRHR-HEK293 cells (AID 1920063); also: nearly all actives have a fitted effect of over 35% in size
Chain of Gonadotropin-releasing hormone receptor (Homo sapiens) (P30968 whole entry, looked up): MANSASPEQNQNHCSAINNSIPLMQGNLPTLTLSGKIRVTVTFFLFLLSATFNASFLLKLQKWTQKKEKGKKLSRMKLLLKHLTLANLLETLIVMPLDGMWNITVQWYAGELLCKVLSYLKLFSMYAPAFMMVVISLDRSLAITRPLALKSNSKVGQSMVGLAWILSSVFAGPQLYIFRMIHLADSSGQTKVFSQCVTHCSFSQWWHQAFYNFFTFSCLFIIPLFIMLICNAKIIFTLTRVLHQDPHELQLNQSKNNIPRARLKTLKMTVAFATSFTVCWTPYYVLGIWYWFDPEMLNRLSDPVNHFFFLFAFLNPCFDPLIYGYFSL
Summary of the method: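 HEK293 cells stably expressing human GnRHR were dye-loaded for 1 h at 37 C. Compound was added in agonist mode and fluorescence (Ex/Em 480/540) recorded kinetically for 3 min. Fifteen concentrations, triplicates.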

[3] = G protein-coupled receptor (GPCR) small molecule agonists, calcium flux assay: HEK293 wild type cell line counter screen (AID 1920065)
Summary of the method: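 Wild-type HEK293 cells plated 18 h, loaded with calcium dye 1 h at 37 C, then compounds added in agonist mode (ATP as positive control). Kinetic fluorescence Ex/Em 480/540 recorded 3 min at 1 sec intervals; 15 concentrations, triplicate.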

[4] = p53 small molecule agonists, cell-based qHTS assay with human liver microsomes (AID 1963577)
Summary of the method: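 p53RE-bla cells, 4,000/well, compound added after 5 h, with human liver microsomes 0.5 mg/mL and NADPH 0.5 mg/mL final; 16 h at 37 C, then LiveBLAzer 2 h RT, fluorescence.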

[5] = p53 small molecule agonists, cell-based qHTS assay with rat liver microsomes (AID 1963578)
Summary of the method: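 p53RE-bla cells, 4,000/well, pre-incubated 5 h, then given compounds plus rat liver microsomes (0.5 mg/mL final) and NADPH (0.5 mg/mL final). Incubation 16 h at 37 C; beta-lactamase reporter read by LiveBLAzer fluorescence after 2 h at room temperature.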

[6] = p53 small molecule agonists, cell-based qHTS assay with human liver microsomes: qHTS cell viability counter screen (AID 1963579); also: nearly all actives have a fitted effect of over 45% in size
Summary of the method: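 p53RE-bla cells, 4,000/well, dosed 5 hours after plating, with human liver microsomes (0.5 mg/mL final) plus NADPH (0.5 mg/mL final), 16 hours at 37 C. Viability read as CellTiter-Glo luminescence after 30 min at room temperature.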

[7] = p53 small molecule agonists, cell-based qHTS assay (AID 1963582; active = well fitted activation curve with a large enough effect in the signal ratio in the repeat runs, not every such curve was filed as active; the % refers to the signal ratio)
Summary of the method: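 p53RE-bla reporter cells, compounds added in DMSO after 5 h plating, incubated 16 h at 37 C. Beta-lactamase read via 2 h room-temperature LiveBLAzer B/G FRET substrate, fluorescence intensity.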

[8] = biological target: 5-hydroxytryptamine receptor 2A (Homo sapiens) (UniProt P28223); assay: 5-hydroxytryptamine receptor 2A (HTR2A) small molecule antagonists, cell-based qHTS assay (AID 1963586); also: nearly all actives have a fitted effect of over 45% in size
Chain of 5-hydroxytryptamine receptor 2A (Homo sapiens) (P28223 whole entry, looked up): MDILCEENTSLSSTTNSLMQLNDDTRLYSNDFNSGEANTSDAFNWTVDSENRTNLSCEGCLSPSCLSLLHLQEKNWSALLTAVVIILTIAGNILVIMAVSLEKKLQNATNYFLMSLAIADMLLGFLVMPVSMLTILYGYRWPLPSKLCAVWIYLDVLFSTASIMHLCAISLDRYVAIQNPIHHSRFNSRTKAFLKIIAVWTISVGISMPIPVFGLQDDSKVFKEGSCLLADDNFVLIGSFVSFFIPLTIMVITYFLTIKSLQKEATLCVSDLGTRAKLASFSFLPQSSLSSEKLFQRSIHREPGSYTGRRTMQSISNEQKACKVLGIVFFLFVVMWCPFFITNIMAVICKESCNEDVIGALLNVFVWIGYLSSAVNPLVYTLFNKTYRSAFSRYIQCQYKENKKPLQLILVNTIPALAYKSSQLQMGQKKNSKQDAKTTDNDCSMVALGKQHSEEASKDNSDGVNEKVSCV
Summary of the method: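 Antagonist-mode intracellular calcium assay: DOI (4 nM) added after 5 min compound pre-incubation at room temperature to dye-loaded HTR2A-CHO cells. Fluorescence followed for 3 min, sampled every second.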

[9] = biological target: Muscarinic acetylcholine receptor M1 (Homo sapiens) (UniProt P11229); assay: Cholinergic receptor muscarinic 1 (CHRM1) small molecule antagonists, cell-based qHTS assay (AID 1963588); also: nearly all actives have a fitted effect of over 40% in size; also: potency is read from the fitted curve at half-maximal effect
Chain of Muscarinic acetylcholine receptor M1 (Homo sapiens) (P11229 whole entry, looked up): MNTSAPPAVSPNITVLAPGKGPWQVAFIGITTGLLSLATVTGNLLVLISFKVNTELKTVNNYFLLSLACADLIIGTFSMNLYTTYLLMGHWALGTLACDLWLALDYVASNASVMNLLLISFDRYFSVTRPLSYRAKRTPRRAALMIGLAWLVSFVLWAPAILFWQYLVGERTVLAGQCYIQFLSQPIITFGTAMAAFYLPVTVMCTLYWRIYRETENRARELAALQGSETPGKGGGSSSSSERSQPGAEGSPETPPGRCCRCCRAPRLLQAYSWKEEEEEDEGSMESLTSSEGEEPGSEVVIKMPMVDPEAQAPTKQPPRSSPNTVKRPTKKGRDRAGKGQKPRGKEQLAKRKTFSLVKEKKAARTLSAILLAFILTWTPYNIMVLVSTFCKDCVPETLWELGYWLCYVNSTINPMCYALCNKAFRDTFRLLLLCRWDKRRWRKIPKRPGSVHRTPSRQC
Summary of the method: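 CHRM1-CHO calcium-flux assay, antagonist mode. Cells were seeded 18 h, dye-loaded 1 h at 37 C and given compound for 5 min at RT, then acetylcholine was added at 50nM. FDSS fluorescence was read 3 min; 15 concentrations, three runs.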

[10] = biological target: Muscarinic acetylcholine receptor M1 (Homo sapiens) (UniProt P11229); assay: Cholinergic receptor muscarinic 1 (CHRM1) small molecule agonists, cell-based qHTS assay (AID 1963589); also: nearly all actives have a fitted effect of over 35% in size
Summary of the method: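 CHO cells stably expressing human CHRM1 were loaded with calcium dye for 1 h at 37 C, then compound was added in agonist mode. Intracellular calcium fluorescence was followed kinetically at 1 s intervals. Fifteen concentrations were tested in three independent runs.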

[11] = biological target: Beta-2 adrenergic receptor (Homo sapiens) (UniProt P07550); assay: Adrenergic beta2 receptor (ADRB2) small molecule antagonists, cell-based qHTS assay (AID 1963592); also: series mostly up to about 92 µM; nearly all actives have a fitted effect of over 50% in size
Chain of Beta-2 adrenergic receptor (Homo sapiens) (P07550 whole entry, looked up): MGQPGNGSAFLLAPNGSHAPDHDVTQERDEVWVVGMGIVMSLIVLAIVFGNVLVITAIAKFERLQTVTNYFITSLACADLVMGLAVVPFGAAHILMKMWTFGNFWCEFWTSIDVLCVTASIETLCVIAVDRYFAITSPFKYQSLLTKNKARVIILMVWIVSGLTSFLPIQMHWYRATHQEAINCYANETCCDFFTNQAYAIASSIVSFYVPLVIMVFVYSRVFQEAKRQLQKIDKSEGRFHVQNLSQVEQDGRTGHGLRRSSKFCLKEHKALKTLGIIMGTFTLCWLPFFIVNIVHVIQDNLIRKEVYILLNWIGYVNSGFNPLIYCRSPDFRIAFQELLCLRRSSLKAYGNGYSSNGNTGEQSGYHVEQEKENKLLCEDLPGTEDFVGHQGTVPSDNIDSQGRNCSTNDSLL
Summary of the method: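 Cells (CHO, stable ADRB2 overexpression) incubated 18-20hr at 37C; compounds added from DMSO; agonist mix (1nM isoproterenol, 100uM IBMX, 25uM Ro-20-1724) added; 0.5hr RT; d2-cAMP and anti-cAMP-cryptate added; 1hr RT; 665/615 nm read.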

[12] = biological target: D(2) dopamine receptor (Homo sapiens) (UniProt P14416); assay: Dopamine D2 receptor (DRD2) small molecule agonists, cell-based qHTS assay (AID 1963594); also: nearly all actives have a fitted effect of over 35% in size
Chain of D(2) dopamine receptor (Homo sapiens) (P14416 whole entry, looked up): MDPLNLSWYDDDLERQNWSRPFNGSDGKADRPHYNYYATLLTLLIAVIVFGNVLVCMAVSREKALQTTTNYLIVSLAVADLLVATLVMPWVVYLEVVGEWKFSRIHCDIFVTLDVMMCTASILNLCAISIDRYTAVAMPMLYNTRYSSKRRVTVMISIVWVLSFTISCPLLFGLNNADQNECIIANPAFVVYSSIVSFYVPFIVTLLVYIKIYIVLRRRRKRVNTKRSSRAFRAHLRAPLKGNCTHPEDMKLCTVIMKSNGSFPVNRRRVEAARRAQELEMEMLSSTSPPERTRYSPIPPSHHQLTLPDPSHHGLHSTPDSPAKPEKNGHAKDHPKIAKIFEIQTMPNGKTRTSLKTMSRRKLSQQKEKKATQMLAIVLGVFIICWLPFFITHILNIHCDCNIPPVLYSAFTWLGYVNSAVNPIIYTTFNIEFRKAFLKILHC
Summary of the method: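 cAMP accumulation in DRD2-HEK293 cells measured by HTRF after 1 h detection; compounds added 10 min before NKH477 (200nM […]) forskolin-analogue stimulation, 30 min at room temperature, with Ro20-1724 present at 0.1 mM final.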

[13] = p53 small molecule agonists, cell-based qHTS assay with rat liver microsomes: qHTS cell viability counter screen (AID 1963580); also: nearly all actives have a fitted effect of over 45% in size
Summary of the method: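 HCT-116 p53RE-bla, 4,000 cells/well, 5 h pre-incubation; cpd + rat liver microsomes 0.5 mg/mL + NADPH 0.5 mg/mL (final); 16 h, 37 C; CellTiter-Glo, 30 min RT; luminescence.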

[14] = p53 small molecule agonists, cell-based qHTS assay: qHTS cell viability counter screen (AID 1963581); also: nearly all actives have a fitted effect of over 45% in size
Summary of the method: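 p53RE-bla HCT-116 cells, compounds added 5 h after plating and incubated 16 h at 37 C. Cytotoxicity measured in the same wells as intracellular ATP by CellTiter-Glo luminescence after 30 min at room temperature.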

[15] = biological target: 5-hydroxytryptamine receptor 2A (Homo sapiens) (UniProt P28223); assay: 5-hydroxytryptamine receptor 2A (HTR2A) small molecule agonists, cell-based qHTS assay (AID 1963587); also: nearly all actives have a fitted effect of over 30% in size
Summary of the method: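 Kinetic calcium-flux fluorescence (2 min, 1 sec intervals) after compound addition in agonist mode. HTR2A-CHO cells were cultured 18 h, then dye-loaded 1 h at 37 C.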

[16] = cAMP Responsive Elements (CRE) small molecule agonists, cell-based qHTS assay (AID 1963590)
Summary of the method: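 CRE-bla HEK 293T cells, 2,000/well in DMEM with 10% dialyzed FBS and 25 mM HEPES, pre-incubated 18 h at 37 C, then exposed to compound 3 h at 37 C. Beta-lactamase reporter read with LiveBLAzer B/G FRET substrate after 2 h at room temperature.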

[17] = cAMP Responsive Elements (CRE) small molecule antagonists, cell-based qHTS assay (AID 1963591; active = well fitted inhibition curve with a large enough effect in the signal ratio in the repeat runs, not every such curve was filed as active; the % refers to the signal ratio)
Summary of the method: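 CRE-bla HEK293T cells plated 18 h, then given compound plus NKH477 at 0.25 uM final for 3 h at 37C. Beta-lactamase reporter read with LiveBLAzer B/G FRET substrate after 2 h at room temperature.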

[18] = biological target: D(2) dopamine receptor (Homo sapiens) (UniProt P14416); assay: Dopamine D2 receptor (DRD2) small molecule antagonists, cell-based qHTS assay (AID 1963595; active = well fitted inhibition curve with a large enough effect in the signal ratio in the repeat runs, with a control signal flat; the % refers to the signal ratio)
Summary of the method: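 Cells were plated and grown for 24 h at 37 °C. Ro20-1724 (0.1 mM final) went in first, then compound for 10 min. NKH477 (200 nM) with quinpirole (12 nM) followed for 30 min at RT, then HTRF detection reagents for 1 h.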

Structure (SMILES): O=S1OCC2C(CO1)C1(Cl)C(Cl)=C(Cl)C2(Cl)C1(Cl)Cl (stereo unspecified)
- Potency [1]: 48.6 µM (active) and 61.1 µM (active)
- Potency [2]: inactive
- Potency [3]: inactive
- Potency [4]: inactive
- Potency [5]: inactive
- Potency [6]: inactive
- Potency [7]: inactive
- Potency [8]: inactive
- Potency [9]: 37.5 µM (active) and inactive
- Potency [10]: inactive
- Potency [11]: inactive
- Potency [12]: inactive

Structure (SMILES): OC[C@@H](O)[C@H]1O[C@@H]2O[C@H](C(Cl)(Cl)Cl)O[C@@H]2[C@H]1O
- Potency [1]: inactive
- Potency [2]: inactive
- Potency [3]: inactive
- Potency [6]: inactive
- Potency [13]: inactive
- Potency [14]: inactive
- Potency [8]: inactive
- Potency [15]: inactive
- Potency [9]: inactive
- Potency [10]: inactive
- Potency [16]: inactive
- Potency [17]: inactive
- Potency [11]: inactive
- Potency [12]: inactive

Structure (SMILES): COc1ccc(C=O)cc1OC
- Potency [1]: inactive
- Potency [2]: inactive
- Potency [4]: inactive
- Potency [5]: inactive
- Potency [6]: inactive
- Potency [13]: inactive
- Potency [14]: inactive
- Potency [7]: inactive
- Potency [8]: inactive
- Potency [15]: inactive
- Potency [9]: inactive
- Potency [10]: inactive
- Potency [16]: inactive
- Potency [17]: inactive
- Potency [11]: inactive
- Potency [12]: inactive
- Potency [18]: inactive

Structure (SMILES): N#Cc1cc(Br)c(O)c(Br)c1
- Potency [1]: inactive
- Potency [2]: inactive
- Potency [3]: inactive
- Potency [4]: inactive
- Potency [5]: inactive
- Potency [14]: inactive
- Potency [8]: inactive
- Potency [15]: inactive
- Potency [9]: inactive
- Potency [17]: inactive
- Potency [11]: inactive
- Potency [12]: inactive
- Potency [18]: inactive
